PubChem BioAssay AID1851 (National Center for Advancing Translational Sciences (NCATS), 2009)
Screen size: about 16,000 compounds; about 5,800 (36%) were called active. About 23% were inconclusive and are not listed. The call rests on the fitted dose curve; in most records, active means well fitted curve in the direction sought with a large enough effect; inconclusive means small, poorly fitted or top-dose-only effect, or effect the other way; inactive means no such curve, though single readings can be large or run the other way. The list shows a part of the results.

Each compound was assayed against Cytochrome P450 2C19 (Homo sapiens) (UniProt P33261) (assay: Cytochrome panel assay with activity outcomes). Settings: recombinant CYP, pro-luciferin dealkylation, luminescence, p450-cyp2c19; series mostly up to 57.1 µM.
On the % scale 0 is the no-effect control and ±100 the full control effect.

Cytochrome P450 2C19 (Homo sapiens), sequence (P33261 whole entry, looked up): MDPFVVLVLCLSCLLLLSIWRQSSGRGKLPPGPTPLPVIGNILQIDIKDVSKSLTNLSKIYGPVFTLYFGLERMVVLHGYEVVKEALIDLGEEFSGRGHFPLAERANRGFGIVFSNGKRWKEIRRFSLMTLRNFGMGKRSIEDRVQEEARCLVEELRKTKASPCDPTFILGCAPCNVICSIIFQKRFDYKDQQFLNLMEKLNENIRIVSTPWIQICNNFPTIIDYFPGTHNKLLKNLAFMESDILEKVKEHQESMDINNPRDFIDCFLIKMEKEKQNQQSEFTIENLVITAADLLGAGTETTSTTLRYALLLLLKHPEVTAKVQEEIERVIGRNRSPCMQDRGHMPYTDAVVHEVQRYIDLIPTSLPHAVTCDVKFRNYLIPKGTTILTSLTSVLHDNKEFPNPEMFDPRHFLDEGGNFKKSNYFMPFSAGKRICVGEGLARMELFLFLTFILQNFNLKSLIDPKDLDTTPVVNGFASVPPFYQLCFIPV

AC50, inactive:
O=c1c(-c2ccccc2)nc2cnc(Oc3cccc(Cl)c3)nc2n1C1CC1, Cc1ccc(SCC(=O)NNC(=O)C2CCCCC2)cc1, COc1cc(/C=C(\C#N)C(=O)c2ccc(O)c(O)c2)cc(I)c1O, CCCN(CCC)CCNC(=O)C1CCCN(S(=O)(=O)c2ccc3c(c2)oc(=O)n3C)C1 (stereo not drawn), Cc1nc2cnc(Oc3ccccc3)nc2n(C2CC2)c1=O, COCCn1c(=O)c(C)nc2cnc(Nc3cccc(OC)c3)nc21, N#Cc1cccc(-c2nc3cnc(Oc4cccc(Cl)c4)nc3n(C3CC3)c2=O)c1, COCC(=O)N1CCC2(CCCN(C(=O)Nc3cccc(F)c3)C2)CC1, CCC1(c2ccccc2)C(=O)NCNC1=O, CC[N+](C)(C)c1cccc(O)c1

AC50, active:
C[C@@H](C(=O)O)[C@H]1C[C@]1(C)[C@H](NC(=O)OCc1ccccc1)c1ccccc1 7.94 µM, CC(C)Cn1c(SCC(=O)c2c(N)n(C)c(=O)n(C)c2=O)nc2ccccc21 7.94 µM, CC1=CC(=C2C(=O)c3ccccc3C2=O)C=C(C)O1 25.1 µM, CCc1ccccc1NC(=O)CSc1nc(-c2ccccc2)nn1C(=O)c1cccc([N+](=O)[O-])c1 0.398 µM, CCOc1ccccc1NC(=O)CSc1nnc(-c2cnccn2)n1C 15.8 µM, O=C(NCCCN1CCc2ccccc2C1)Nc1ccc(Cl)cc1 15.8 µM, NC1(C(=O)O)C[C@H](C(=O)O)[C@H](C(=O)O)C1 (stereo partly drawn) 0.398 µM, CCCCC1CCC(c2nc(-c3ccccn3)no2)CC1 (stereo not drawn) 22.4 µM, COc1ccccc1C(=O)NCCn1cc(SCC(=O)Nc2nnc(C)s2)c2ccccc21 8.91 µM, Cc1nn(-c2ccccc2)c(C)c1/C=N/NC(=O)c1cc(-c2ccc(Cl)s2)[nH]n1 10 µM, N#CC(=C1CCCC1)c1nc(-c2ccccc2)cs1 1.41 µM, COC(=O)[C@@]1(Cc2ccc(OC)cc2)[C@H]2c3cc(C(=O)N4CCCC4)n(CCc4c[nH]c5cc(F)ccc45)c3C[C@H]2CN1C(=O)c1ccccc1 3.98 µM, O=c1c(-c2cccs2)nc2cncnc2n1-c1ccccc1 6.31 µM, COC(=O)c1ccccc1NS(=O)(=O)c1ccc2c3c(cccc13)C(=O)N2 0.794 µM

activity, negative = inhibition, inactive:
Cc1c(N(C)CS(=O)(=O)O)c(=O)n(-c2ccccc2)n1C 8.53% [at 25.6 µM], CC(=O)[C@@]1(O)CC[C@H]2[C@H]3C[C@@H](C)C4=CC(=O)C=C[C@]4(C)[C@@]3(F)[C@@H](O)C[C@]21C -14.6% [at 25.6 µM], CCN(CC)C(=O)N1CCN(C)CC1 -6.34% [at 25.6 µM], O=C(O)c1cc(-c2ccncc2)nc2ccccc12 15.6% [at 11.4 µM]
